According to PubChem BioAssay:
Values without a mark were called inactive. How the calls were made is not given here. Where a SMILES comes first, the peptide text is derived from it. [ ]: non-standard residue; d: D form. The star is where a group is joined. ξ: configuration not given here. Piv = CC(C)(C)C(=O)*; ξNva = CCCC(N)C(=O)O

Target: Pantothenate synthetase (Mycobacterium tuberculosis (strain ATCC 25618 / H37Rv)) (UniProt P9WIL5)
Test: Recombinant Mtb pantothenate synthetase (PanC) inhibitors, coupled enzyme, confirmatory (AID 375);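 further: 0% = full reaction with vehicle and 100% = no enzyme background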
Details: coupled enzyme assay; at 10 µM, active compounds read high

Sequence of Pantothenate synthetase (Mycobacterium tuberculosis (strain ATCC 25618 / H37Rv)) (P9WIL5 whole entry, looked up): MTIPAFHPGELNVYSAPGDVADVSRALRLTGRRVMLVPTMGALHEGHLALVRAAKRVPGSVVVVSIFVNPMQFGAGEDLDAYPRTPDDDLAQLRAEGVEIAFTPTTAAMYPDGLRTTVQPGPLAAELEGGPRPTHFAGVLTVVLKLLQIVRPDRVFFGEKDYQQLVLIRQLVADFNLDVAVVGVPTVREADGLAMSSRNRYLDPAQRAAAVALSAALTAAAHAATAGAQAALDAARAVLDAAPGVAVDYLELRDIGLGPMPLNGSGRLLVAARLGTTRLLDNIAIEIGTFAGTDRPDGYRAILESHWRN

SMILES | inhibition
CC(NC(=O)c1ccc(F)cc1)C(c1cccs1)N1CCN(C)CC1 (stereo not given) | 3%
O=C(c1ccco1)N1CCN(S(=O)(=O)c2ccc(Oc3ccccc3)cc2)CC1 | 0%
Cc1ccc2c(COn3nnc4ccc(S(=O)(=O)N(C)C)cc43)cc(=O)oc2c1C | 3%
CC(=O)Nc1ccc(-c2cc3ccccc3o2)cc1 | 8%
CCOc1ccccc1C(=O)NC(C)c1ccc2c(c1)OCO2 (stereo not given) | 0%
Cc1c(NS(=O)(=O)c2ccc3c(c2)c(=O)n(C)c(=O)n3C)c(=O)n(-c2ccccc2)n1C | 14%
O=C(COc1nnnc2ccccc12)N1CCCc2ccccc21 | 0%
CCOC(=O)N1CCC(c2cc(=O)n3[nH]cc(C(=O)OC)c3n2)CC1 | 0%
Fc1ccc(NCc2nnc(SCc3nnc(-c4ccccc4)o3)n2CC2CCCO2)cc1 (stereo not given) | 0%
Cc1cccc(NC(=O)c2cc3ccccc3o2)c1 | 5%
O=C(CSc1nc(O)c(Cc2ccccc2)c(=O)[nH]1)Nc1ccccc1 | 0%
CCOC(=O)N1CCC(NC(=O)Cc2ccc(-n3c(=O)[nH]c4ccccc4c3=O)cc2)CC1 | 3%
CCC1C(=O)n2nc(-c3ccccc3)cc2N=C1C (stereo not given) | 0%
COCc1cc(C)c2c(N)c(C#N)sc2n1 | 1%
CSC1=C(C#N)C(c2ccc(Cl)cc2)C2=C(CC(C)(C)CC2=O)N1 (stereo not given) | 2%
O=C(Cn1cnc2ccccc2c1=O)NCCC(=O)N1CCN(c2ccccc2)CC1 | 0%
CCC1Cc2c(nc3c4c(nc(N5CCOCC5)c(C#N)c24)NC(C)=N3)O1 (stereo not given) | 0%
O=C(Cn1c(=O)oc2ccccc21)N1CCN(c2ccccc2)CC1 | 0%
CN(C)C=Nc1nonc1N | 10%
CN(C)CCOC(=O)C(c1ccccc1)C1(O)CCCC1 (stereo not given) | 5%

SMILES | inhibition
O=C(CN1C(=O)c2ccccc2S1(=O)=O)Nc1ccc(S(=O)(=O)N2CCCCCC2)cc1 | 6%
O=S(=O)(c1ccc(F)c(Cl)c1)N1CCCC1 | 0%
COc1ccc(CN(C)CC(=O)c2c(N)n(Cc3ccccc3)c(=O)n(C)c2=O)c(OC)c1 | 0%
CCCCCn1c(CN2CCN(C)CC2)nc2c1c(=O)n(C)c(=O)n2C | 0%
COc1ccc(N2CCN(CCNC(=O)CCS(=O)(=O)c3cccc4nsnc34)CC2)cc1 | 0%
COc1cccc(C(=O)n2cnnc2N)c1OC | 4%
Oc1ccccc1-c1nnc(COc2ccc(Cl)cc2Cl)o1 | 1%
COc1ccc(OC)c(NC(=O)C23CCC(C)(C(=O)C2)C3(C)C)c1 (stereo not given) | 3%
Cc1cc(C)nc(SCc2ccc3nonc3c2)n1 | 1%
C=CCNC(=O)c1cc(-c2ccccc2O)on1 | 0%
CCc1c(C)c2ccc(OCC(=O)OC)cc2oc1=O | 0%
O=C(C1CCN(C2CC(=O)N(c3ccc(F)cc3)C2=O)CC1)N1CCOCC1 (stereo not given) | 0%
COC(=O)C(C)NC(=O)C12CC3CC(CC(C3)C1)C2 (stereo not given) | 0%
CCCC(NC(=O)CNC(=O)C(C)(C)C)C(=O)O (stereo not drawn) (Piv-Gly-[ξNva]-OH) | 0%
Cc1cc(-c2ccccc2)c2nncn2n1 | 3%
Cc1ccc2c(c1)-c1cc(C)nn1C(c1ccc3c(c1)OCO3)N2 (stereo not given) | 0%
CCCN(CCC)c1nc2ccccc2n2c(C)nnc12 | 4%
CCCc1cc(=O)n2[nH]cnc2n1 | 0%
CC(C)C(NC(=O)c1ccccc1NC(=O)c1ccco1)C(=O)O (stereo not given) | 4%
O=C1NC(=O)C2(CCC(C(=O)O)C2)N1 (stereo not given) | 11%
